Records with an inconclusive call do not appear. Unless noted, calls follow the shape of the dose curve; as a rule, active = well fitted curve in either direction with a large enough effect (not every such curve was filed as active); inconclusive = small, poorly fitted or top-dose-only effect, or another doubt; inactive = flat fitted curve, though single readings scatter.
Tests used:
[1] = AP1 Signaling Pathway (AID 357); details: ME-180 AP-1-bla reporter, EGF-induced, beta-lactamase ratio, 5 h; at 17.2 µM (top of the series) unless noted;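 also: ME-180 reporter cells stimulated with EGF at its EC50 level; % is scaled to controls: 0 for no effect and ±100 for the full control effect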
Procedure, shortened: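 AP-1-bla ME-180 cells, Opti-MEM + 0.5% dialyzed FBS, plated overnight 37 °C. Cpd titration + EC50 EGF, 5 h 37 °C. CCF4 2.5 h RT; ex 405, em 460/530 ratio → %activity, AC50.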

[2] = NFAT Signaling Pathway (AID 444); details: Jurkat NFAT-bla M1, carbachol, beta-lactamase ratio, 5 h; at 17.2 µM (top of the series) unless noted;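 also: carbachol stimulus at about its EC50 of 1 µM final; % is scaled to controls: 0 for no effect and ±100 for the full control effect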
Procedure, shortened: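 Jurkat cells with NFAT-driven β-lactamase reporter and co-expressed M1 receptor, stimulated with carbachol (final 1 uM, ~EC50), compound titration, 5 h at 37 °C. CCF4 loaded 1 h at RT; 460/530 nm ratio gave %activity and AC50.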

[3] = Stat Signaling Pathway (AID 446); details: ME-180 (cervical carcinoma) SIE beta-lactamase reporter, IL-6 stimulated, 5 h; at 17.2 µM (top of the series) unless noted;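 also: ME-180 cervical cancer cells given 40 pM IL-6 alongside compound; SIE-controlled beta-lactamase reporter measured as 460/530 nm FRET emission ratio; % is scaled to controls: 0 for no effect and ±100 for the full control effect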
Procedure, shortened: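 IL-6/STAT signaling read in ME-180 cells via an SIE beta-lactamase reporter. Stimulus was 40 pM IL-6 (its AC50) for 5 hrs, so both activation and inhibition register.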

[4] = target: Glucocorticoid receptor (Homo sapiens) (UniProt P04150); test: GR-GFP Redistribution (AID 450;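 active = compounds whose dose series gives a full or clear partial fitted curve of increased nuclear translocation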; also: potency is read from the fitted curve at half-maximal effect)
Chain of Glucocorticoid receptor (Homo sapiens) (P04150 whole entry, looked up): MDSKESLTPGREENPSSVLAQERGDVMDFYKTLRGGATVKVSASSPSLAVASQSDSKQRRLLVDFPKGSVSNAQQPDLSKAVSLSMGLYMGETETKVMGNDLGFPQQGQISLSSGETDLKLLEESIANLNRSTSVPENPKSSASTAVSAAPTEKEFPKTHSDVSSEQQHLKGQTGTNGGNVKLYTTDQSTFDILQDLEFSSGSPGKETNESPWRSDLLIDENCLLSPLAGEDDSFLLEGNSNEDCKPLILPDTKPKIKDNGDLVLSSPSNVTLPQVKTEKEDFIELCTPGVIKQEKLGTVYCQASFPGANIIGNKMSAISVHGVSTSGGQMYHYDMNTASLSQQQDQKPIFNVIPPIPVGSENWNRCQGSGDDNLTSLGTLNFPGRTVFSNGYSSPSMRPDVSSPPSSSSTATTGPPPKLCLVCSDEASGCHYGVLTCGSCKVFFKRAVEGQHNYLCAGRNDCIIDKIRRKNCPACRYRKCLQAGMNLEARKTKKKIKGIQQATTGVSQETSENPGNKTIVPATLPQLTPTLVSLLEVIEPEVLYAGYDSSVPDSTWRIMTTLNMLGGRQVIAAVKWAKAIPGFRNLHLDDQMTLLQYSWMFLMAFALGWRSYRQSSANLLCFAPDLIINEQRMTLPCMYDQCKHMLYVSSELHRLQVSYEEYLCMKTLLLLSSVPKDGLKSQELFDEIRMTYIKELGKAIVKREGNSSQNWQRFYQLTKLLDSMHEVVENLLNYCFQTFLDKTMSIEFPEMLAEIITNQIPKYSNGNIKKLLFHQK

COC(=O)c1cc2c(=O)n3cccc(C)c3nc2n(Cc2cccnc2)c1=N
inactive: activity change, negative = inhibition [1] 7.65% | activity change, negative = inhibition [2] -10.7% | activity, negative = inhibition [3] 15.4% | Potency [4] > 20.6 µM

CN(C)c1oc(-c2cccs2)nc1C#N
inactive: activity change, negative = inhibition [1] -7.44% | activity change, negative = inhibition [2] 8.47% | activity, negative = inhibition [3] 10.4% | Potency [4] > 20.6 µM

COc1ccccc1-n1c(N)c(C(=O)NCC2CCCO2)c2nc3ccccc3nc21 (stereo not given)
inactive: activity change, negative = inhibition [1] 19.4% | activity change, negative = inhibition [2] 21.4% | activity, negative = inhibition [3] -0.0521% | Potency [4] > 20.6 µM

C/C(NC(=O)c1cccs1)=C1\C(=O)C[C@@H]2[C@H]1C2(C)C
inactive: activity change, negative = inhibition [1] -9.31% | activity change, negative = inhibition [2] -25.4% | activity, negative = inhibition [3] -12.2% | Potency [4] > 20.6 µM

C/C(=N/n1cnnc1)c1cccnc1
inactive: activity change, negative = inhibition [1] -1.84% | activity change, negative = inhibition [2] -0.807% | activity, negative = inhibition [3] 16.1% | Potency [4] > 20.6 µM

O=C(Nc1nccs1)NC(C(F)(F)F)C(F)(F)F
inactive: activity change, negative = inhibition [1] -10.3% | activity change, negative = inhibition [2] 9.14% | activity, negative = inhibition [3] 10.4% | Potency [4] > 20.6 µM

COc1cc(C2CC(C(F)(F)F)n3ncc(C(=O)O)c3N2)cc(OC)c1OC (stereo not given)
inactive: activity change, negative = inhibition [1] 6.2% | activity change, negative = inhibition [2] -3.76% | activity, negative = inhibition [3] 7.46% | Potency [4] > 20.6 µM

CN1C(=O)c2c(sc3c2CCCC3)NC1c1ccccc1O (stereo not given)
inactive: activity change, negative = inhibition [1] -12.2% | activity change, negative = inhibition [2] -10.9% | activity, negative = inhibition [3] -25.9% | Potency [4] > 20.6 µM

O=C1CCC(=O)N1CN(Cc1ccco1)CN1C(=O)CCC1=O
inactive: activity change, negative = inhibition [1] 7.15% | activity change, negative = inhibition [2] 5.38% | activity, negative = inhibition [3] 0.484% | Potency [4] > 20.6 µM

CCCc1nc2n[nH]c(N)c2c2c1CCCC2
inactive: activity change, negative = inhibition [1] 6.52% | activity change, negative = inhibition [2] -0.387% | activity, negative = inhibition [3] 12.6% | Potency [4] > 20.6 µM

O=c1[nH]c(CN(CCO)CCO)nc2c1C1(CCCCC1)Cc1ccccc1-2
inactive: activity change, negative = inhibition [1] 8.29% | activity change, negative = inhibition [2] 6.88% | activity, negative = inhibition [3] -8.23% | Potency [4] > 20.6 µM

COc1ccc(OC)c(C(O)c2coc3ccc(O)c(CN4CCOCC4)c23)c1 (stereo not given)
inactive: activity change, negative = inhibition [1] 0.618% | activity change, negative = inhibition [2] -10.4% | activity, negative = inhibition [3] -5.12% | Potency [4] > 20.6 µM

Cc1[nH]nc2c1C(CCc1ccccc1)C(C#N)=C(N)O2 (stereo not given)
inactive: activity change, negative = inhibition [1] -6.35% | activity change, negative = inhibition [2] 10.3% | activity, negative = inhibition [3] -1.82% | Potency [4] > 20.6 µM

CC(C)Cc1[nH]c(=O)c(C#N)c2c1CCCC2
inactive: activity change, negative = inhibition [1] 3.62% | activity change, negative = inhibition [2] 2.23% | activity, negative = inhibition [3] 8.54% | Potency [4] > 20.6 µM

CCSc1nnc(NC(=O)NCC(F)(F)F)s1
inactive: activity change, negative = inhibition [1] 7.55% | activity change, negative = inhibition [2] 2.76% | activity, negative = inhibition [3] 16.4% | Potency [4] > 20.6 µM

O=C(CCCN1C(=O)c2ccccc2C1=O)N1CCC(c2ccccc2)C1 (stereo not given)
inactive: activity change, negative = inhibition [1] -21.8% | activity change, negative = inhibition [2] 15.7% | activity, negative = inhibition [3] 1.3% | Potency [4] > 20.6 µM

Cn1c(=O)c2c(nc(N3CCN(Cc4ccccc4)CC3)n2CC(=O)c2ccccc2)n(C)c1=O
inactive: activity change, negative = inhibition [1] -9.66% | activity change, negative = inhibition [2] -8.82% | activity, negative = inhibition [3] 0.621% | Potency [4] > 20.6 µM

CC1(C)Cc2c(sc3[nH]c(=S)n(Cc4ccco4)c(=O)c23)CO1
inactive: activity change, negative = inhibition [1] -2.74% | activity change, negative = inhibition [2] -5.17% | activity, negative = inhibition [3] -8.92% | Potency [4] > 20.6 µM

CC(Sc1ccc2ccccc2n1)C(=O)O (stereo not given)
inactive: activity change, negative = inhibition [1] 14.7% | activity change, negative = inhibition [2] 9.86% | activity, negative = inhibition [3] 5.88% | Potency [4] > 20.6 µM

Cc1nc2sc(C)c(C)c2c(=O)o1
inactive: activity change, negative = inhibition [1] -1.58% | activity change, negative = inhibition [2] 4.96% | activity, negative = inhibition [3] -1.71% | Potency [4] > 20.6 µM

O=C1NC(c2cccs2)Nc2ccccc21 (stereo not given)
inactive: activity change, negative = inhibition [1] -27% | activity change, negative = inhibition [2] -4.93% | activity, negative = inhibition [3] -4.53% | Potency [4] > 20.6 µM

COC(=O)/C=c1/s/c(=C(\C#N)C(=O)NCc2ccco2)n(-c2ccccc2)c1=O
inactive: activity change, negative = inhibition [1] -2.83% | activity change, negative = inhibition [2] -25.7% | activity, negative = inhibition [3] 5.13% | Potency [4] > 20.6 µM

O=c1[nH]c2cnccc2n1-c1ccccc1
inactive: activity change, negative = inhibition [1] -12.9% | activity change, negative = inhibition [2] -4.82% | activity, negative = inhibition [3] 1.57% | Potency [4] > 20.6 µM

COc1cccc(C2/C(=C(/O)c3ccc(C)cc3)C(=O)C(=O)N2Cc2ccco2)c1 (stereo not given)
inactive: activity change, negative = inhibition [1] 2.99% | activity change, negative = inhibition [2] -8.9% | activity, negative = inhibition [3] -9.32% | Potency [4] > 20.6 µM

CSc1nnc(C)c(=O)[nH]1
inactive: activity change, negative = inhibition [1] -4.3% | activity change, negative = inhibition [2] -8.38% | activity, negative = inhibition [3] 14.8% | Potency [4] > 20.6 µM

Source: PubChem BioAssay (NCATS)
